Screens as filed in PubChem BioAssay.
In the library only some 22% were active in any assay of this set; here they are far more common.
CYP2C9 activ – activators of human CYP2C9. P11712. recombinant CYP2C9, luciferin-H conversion, luminescence; hits give high values; factor 1 = untreated enzyme, 0 = blocked. activation factor at 5 µM. 1.4% of 96,000 active. AID 1024;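 active = activation factor of 2 or more for CYP2C9 at a 5 µM dose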;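 note: 0 = sulfaphenazole-blocked wells and 1 = vehicle-only wells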
CYP2C19 activ – cytochrome P450 2C19 (human) activation. P33261. recombinant CYP2C19, luciferin-H EGE luminescence; hits give high values; 0 = fully inhibited enzyme, 1 = untreated enzyme. activation factor at 5 µM. 96,000 tested, under 10 active;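 active = activation factor of at least 2 at 5 µM in the primary screen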;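 note: 0 = wells with 2.5 mM tranylcypromine and 1 = vehicle-only wells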
Target sequence (P33261 whole entry, looked up): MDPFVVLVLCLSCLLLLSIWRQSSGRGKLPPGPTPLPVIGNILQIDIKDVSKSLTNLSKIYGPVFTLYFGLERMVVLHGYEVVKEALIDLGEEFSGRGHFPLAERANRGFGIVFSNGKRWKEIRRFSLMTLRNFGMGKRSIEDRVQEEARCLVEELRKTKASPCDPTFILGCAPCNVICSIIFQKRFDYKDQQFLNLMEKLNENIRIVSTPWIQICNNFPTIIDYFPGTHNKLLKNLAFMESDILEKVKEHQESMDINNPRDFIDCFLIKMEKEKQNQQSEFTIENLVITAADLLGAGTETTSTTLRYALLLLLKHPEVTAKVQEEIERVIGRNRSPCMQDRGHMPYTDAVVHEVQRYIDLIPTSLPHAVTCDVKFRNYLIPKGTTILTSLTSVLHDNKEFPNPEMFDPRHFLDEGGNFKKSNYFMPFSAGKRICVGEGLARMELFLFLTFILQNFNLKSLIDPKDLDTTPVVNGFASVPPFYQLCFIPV
Measles CPE – protection of cells from measles virus; Measles virus-infected cells, CPE protection, absorbance; protection (pct of control), % at 4 µM; 1.5% of 140,000 active; in the data active = protection mostly above about 24%, no sharp cut-off; inactive = mostly below about 26%
CYP2C19 inh – human CYP2C19 inhibition; CYP2C19 Supersomes, luciferin-H EGE luminescence, 30 min; inhibition, % at 5 µM; 21% of 96,000 active; AID 778;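 active = CYP2C19 inhibition above a set limit at 5 µM in the primary screen, cut at about 50% in these data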;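 note: plate controls were negative control wells for no effect and 2.5 mM tranylcypromine positive control for full effect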
CYP2C9 inhib – human CYP2C9 inhibition; P11712; CYP2C9 Supersomes, luciferin-H conversion, luminescence; inhibition, % at 5 µM; 20% of 96,000 active;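 active = blocking of liver enzyme CYP2C9 beyond about 50% at 5 µM, limit read from the data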
An asterisk follows results filed as active; . = no result shown.

SMILES	CYP2C9 activ	CYP2C19 activ	Measles CPE	CYP2C19 inh	CYP2C9 inhib
O=C(NCc1cccs1)c1csc2c1CCCCC2	2.5*	0.7	34	31	-150
CC(=O)C1=C(O)C(=O)N(CCNCCO)C1c1ccccc1 (centres undefined)	1	1	14	0	0
COc1ccc(NC(=O)C(C)N2c3cccc4cccc(c34)S2(=O)=O)cc1 (centres undefined)	0.5	0.3	12	67*	50
CCC(=O)NC(NC(=S)Nc1cccc2cccnc12)C(Cl)(Cl)Cl (centres undefined)	.	.	12	.	.
CCOCCOC(=O)C1=C(C)N(C)C(=O)NC1c1ccccc1Cl (centres undefined)	0.9	0.5	18	54*	12
N#CC1=C(N)OC2=C(CC/C2=C\c2ccccc2Cl)C1c1ccccc1Cl (centres undefined)	.	.	7	.	.
O=C(CN1C(=O)S/C(=C\c2ccc(Cl)cc2)C1=O)NNC(=O)c1ccccc1O	.	.	6	.	.
O=C(CN(Cc1ccc2c(c1)OCO2)C(=O)CNS(=O)(=O)c1ccccc1)NCc1ccco1	0.7	0.3	18	74*	34
O=[N+]([O-])c1cccc(C(=Nc2ccccc2Cl)NO)c1	0.4	0.1	1	87*	62*
CCOC(=O)Cc1csc(NC(=O)CN(C)S(=O)(=O)c2cccc3cccnc23)n1	0.1	0.1	16	90*	92*
O=C(NCc1ccco1)C1(c2ccc(Br)cc2)CCCC1	0.3	0.7	5	31	70*
Cc1ccc(C)c(S(=O)(=O)NCCOc2nc(NC(C)C)nc(NC(C)C)n2)c1	0.4	0.2	14	78*	59*
CN(Cc1ccccc1)c1nc(CN2CCOCC2)nc2scc(-c3ccccc3)c12	.	.	6	.	.
Cc1cccc(NC(=O)CCSc2nc(C)cc(C)n2)c1	2.7*	0.5	6	52*	-169
c1ccc(CCn2nnnc2C(c2cccnc2)N2CCN(c3ccccc3)CC2)cc1 (centres undefined)	0.3	0.2	7	81*	73*
Cc1ccccc1Nc1nc2ccccc2s1	.	.	43*	.	.
CC(=O)Nc1ccc(NC(=O)CSc2nccn2Cc2ccccc2)cc1	0.9	0.8	16	17	12
Cc1cccc(N2CN(Cc3ccco3)CNC2=S)c1	.	.	7	.	.
CC1(C)CC(NC(=O)C23CCC(C)(C(=O)C2)C3(C)C)CC(C)(C)N1 (centres undefined)	0.4	1	9	-1	60*
Cc1cccc(NC(=O)c2ccc(OC3CSC3)cc2)c1	.	.	17	.	.
O=C(CCn1c(=O)c2ccccc2n(Cc2cc(=O)n3ccccc3n2)c1=O)NCc1ccco1	.	.	10	.	.
Cc1ccc(NC(=O)CSCC(N)=O)cc1C	1.1	0.9	40*	12	-14
COc1ccccc1N1CCN(C(=O)CN(c2ccccc2OC)S(=O)(=O)c2ccccc2)CC1	0.1	0.3	5	75*	90*
Cc1ccc(NC(=O)CN(C)C(=O)CSc2nc3ccccc3c(=O)n2Cc2ccco2)cc1	0.2	0.7	13	31	79*
CN(C)c1ccc(/C=N/NC(=S)NCc2ccco2)cc1	.	.	9	.	.
SMILES	CYP2C9 activ	CYP2C19 activ	Measles CPE	CYP2C19 inh	CYP2C9 inhib
COC(=O)N1CCN(S(=O)(=O)c2ccc(F)cc2)CC1	.	.	25	.	.
Cc1ccc(C(=O)NC(O)C(Cl)Cl)cc1 (centres undefined)	.	.	3	.	.
COc1ccccc1/C=C/C(=O)c1ccc(Cl)cc1	1	0.8	10	24	1
COc1ccc(OC)c(C2=NOC(C(=O)N3CCCc4ccccc43)C2)c1 (centres undefined)	2.4*	0.6	52*	41	-140
O=S(=O)(c1ccc(N2CCN(CCO)CC2)nc1)N1CCCCC1	.	.	6	.	.
Cc1cccc(NC(=O)CNc2cc(C)ccc2C)c1	0.7	0.2	11	84*	26
CC(C)Oc1ccccc1C1CC(=O)Nc2cc3c(cc21)OCCO3 (centres undefined)	0	0	10	96*	96*
CCOC(=O)N1CCC(c2cc(=O)n3[nH]c(C)c(-c4ccc(F)cc4)c3n2)CC1	0.3	0.7	7	33	68*
CCCNc1cc(C)c(C#N)c2nc3ccccc3n12	.	.	21	.	.
O=[N+]([O-])c1ccccc1-c1ccc(/C=N/n2cnnc2)o1	1	0.8	5	24	4
COc1ccccc1NC(c1cccnc1)c1ccc2cccnc2c1O (centres undefined)	.	.	15	.	.
Cc1cc(NC(=O)CSc2nnnn2C)n(-c2ccccc2)n1	1.1	1.2	24	-16	-10
Cc1ccc(Cn2nnc3c(=O)[nH]c(C4CCN(S(=O)(=O)c5ccc(C)cc5)CC4)nc32)cc1	0	0.2	3	78*	98*
C=CCn1c(SCc2csc(C)n2)nc2sc3c(c2c1=O)CCC(C)C3 (centres undefined)	.	.	4	.	.
O=C(Nc1cccc(-c2nnn(CC(=O)N3CCc4ccccc4C3)n2)c1)C1CCC1	0.5	0.2	10	84*	47
Cc1ccccc1-n1nnnc1SCc1csc(-c2ccccc2)n1	0.1	0	22	97*	93*
CCN(CC)S(=O)(=O)c1ccc(S(=O)(=O)Nc2ccc(C(=O)N3CCCC3)cc2)cc1	0	0.5	13	51*	99*
CSc1nc2ccc3nc(NC(=O)C4COc5ccccc5O4)sc3c2s1 (centres undefined)	0.7	0.9	7	7	33
O=S(=O)(CCc1nnc(-c2ccccc2)o1)c1ccc2ccccc2c1	1	0.9	20	13	-1
CSc1ccc(/C=C/C(=O)c2ccc(NC(C)=O)cc2)cc1	0.5	0.5	32	51*	48
O=C(OCCCCN1C(=O)c2ccccc2C1=O)c1n[nH]c2ccccc12	0.1	0.2	5	84*	86*
O=C(CSc1ncn[nH]1)NCCOc1ccccc1	0.9	0.6	24	39	11
O=c1[nH]c(/C(Cl)=C/c2cc(Cl)ccc2O)nc2cc(Cl)ccc12	.	.	11	.	.
CCCCN1c2ccccc2N(CCCO)c2cc(C)nnc21	0.4	0.7	4	27	65*
